# Results filed as inconclusive are left out. Active and inactive are the calls of the source. Rule for the calls: active = hit-call score of the fitted dose curve at least 0.9, where 1 is the maximum; inconclusive = response in the unintended direction; inactive = score below 0.9.
# Biological target: human Phosphodiesterase 4A1 (PDE4A1), PDE4A (gene 5141) (UniProt P27815)
# Experiment: NVS_ENZ_hPDE4A1: NovaScreen (NVS) Enzymatic Assay for human Phosphodiesterase 4A1 (PDE4A1) (AID 2283191)
# Outline: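 Fluorescent substrate turnover by recombinant PDE4A1 read after 1 h by mobility-shift separation. Primary duplicate screen at 25 uM; hits retested in concentration series with a 50 uM maximum, relative to DMSO.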
# Chain of human Phosphodiesterase 4A1 (PDE4A1), PDE4A (gene 5141) (P27815 whole entry, looked up): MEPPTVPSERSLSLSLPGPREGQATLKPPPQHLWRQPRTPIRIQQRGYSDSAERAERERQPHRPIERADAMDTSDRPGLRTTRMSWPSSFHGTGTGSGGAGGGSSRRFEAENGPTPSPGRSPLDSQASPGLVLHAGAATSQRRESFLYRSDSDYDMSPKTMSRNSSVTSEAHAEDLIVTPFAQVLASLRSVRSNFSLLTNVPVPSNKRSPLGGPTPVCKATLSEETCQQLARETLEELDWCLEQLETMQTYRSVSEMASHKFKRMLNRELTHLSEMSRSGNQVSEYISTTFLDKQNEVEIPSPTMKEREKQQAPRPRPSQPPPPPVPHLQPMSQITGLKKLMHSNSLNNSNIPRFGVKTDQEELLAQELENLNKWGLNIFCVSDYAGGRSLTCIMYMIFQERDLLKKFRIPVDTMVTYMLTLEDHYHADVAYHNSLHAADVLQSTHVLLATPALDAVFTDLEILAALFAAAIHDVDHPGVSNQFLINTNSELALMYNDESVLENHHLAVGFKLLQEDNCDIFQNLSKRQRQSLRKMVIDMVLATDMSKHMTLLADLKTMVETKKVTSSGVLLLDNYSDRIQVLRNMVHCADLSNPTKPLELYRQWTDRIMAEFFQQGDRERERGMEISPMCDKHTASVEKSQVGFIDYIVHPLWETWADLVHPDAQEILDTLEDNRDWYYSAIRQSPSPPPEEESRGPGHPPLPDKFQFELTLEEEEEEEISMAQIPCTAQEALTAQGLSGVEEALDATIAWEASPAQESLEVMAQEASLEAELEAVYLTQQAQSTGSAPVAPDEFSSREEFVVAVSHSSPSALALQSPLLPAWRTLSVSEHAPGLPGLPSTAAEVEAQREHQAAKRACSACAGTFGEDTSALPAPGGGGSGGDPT
SMILES,AC50,outcome
CCC(C)n1c(=O)[nH]c(C)c(Br)c1=O (stereo unspecified),25 µM (active),–
CCOP(=O)(OCC)Oc1nc(Cl)c(Cl)cc1Cl,25 µM (active),–
CCN(CC)c1nc(C)cc(OP(=S)(OC)OC)n1,25 µM (active),–
COC(=O)NC(=S)Nc1ccccc1NC(=S)NC(=O)OC,–,inactive
COP(=S)(OC)Oc1ccc([N+](=O)[O-])c(C)c1,–,inactive
CC(C)Nc1nc(Cl)nc(NC(C)C)n1,1 µM (active),–
CCNP(=S)(OC)O/C(C)=C/C(=O)OC(C)C (stereo unspecified),19.5 µM (active),–

# Biological target: human Phosphodiesterase 5 (PDE5), PDE5A (gene 8654) (UniProt O76074)
# Experiment: NVS_ENZ_hPDE5: NovaScreen (NVS) Enzymatic Assay for human Phosphodiesterase 5 (PDE5) (AID 2283194)
# Outline: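 Screening began in duplicate at 25 uM, with actives taken into concentration-response. Enzyme activity of recombinant PDE5 toward its substrate was measured at 1 h by fluorescence mobility-shift detection, relative to DMSO controls.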
SMILES,outcome,AC50
Cc1cnc(C2=NC(C)(C(C)C)C(=O)N2)c(C(=O)O)c1 (stereo unspecified),inactive,–
COP(=S)(OC)SCn1nnc2ccccc2c1=O,–,4.85 µM (active)
Cc1nc(N(C)C)nc(OC(=O)N(C)C)c1C,inactive,–
CCOP(=O)(OCC)Oc1nc(Cl)c(Cl)cc1Cl,inactive,–
CC(C)Nc1nc(Cl)nc(NC(C)C)n1,inactive,–

# Biological target: Serine/threonine-protein phosphatase PP1-alpha catalytic subunit (Homo sapiens) (UniProt P62136)
# Experiment: NVS_ENZ_hPPP1CA: NovaScreen (NVS) Enzymatic Assay for human Protein Phosphatase 1 Aatalytic subunit Alpha (PPP1CA) (AID 2283200)
# Outline: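 Chemicals were first screened in duplicate at 25 uM, and those passing threshold (e.g. 30% inhibition) were run as concentration series to 50 uM. Cell-free recombinant protein, 1.33 h read, fluorescent substrate/product mobility-shift detection, normalised to DMSO.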
# Chain of Serine/threonine-protein phosphatase PP1-alpha catalytic subunit (Homo sapiens) (P62136 whole entry, looked up): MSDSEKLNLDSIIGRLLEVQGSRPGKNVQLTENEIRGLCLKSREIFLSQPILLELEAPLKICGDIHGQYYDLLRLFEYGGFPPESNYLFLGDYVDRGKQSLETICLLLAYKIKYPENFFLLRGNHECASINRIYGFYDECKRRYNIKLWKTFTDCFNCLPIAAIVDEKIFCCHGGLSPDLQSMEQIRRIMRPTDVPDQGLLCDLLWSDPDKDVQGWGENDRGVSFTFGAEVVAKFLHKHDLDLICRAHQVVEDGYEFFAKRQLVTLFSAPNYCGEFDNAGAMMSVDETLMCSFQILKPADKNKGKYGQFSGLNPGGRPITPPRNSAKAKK
SMILES,outcome,AC50
CCNC(=O)NC(=O)C(C#N)=NOC,inactive,–
O=P(O)(O)CCCl,–,9.89 µM (active)
CC(C)NC(=O)N1CC(=O)N(c2cc(Cl)cc(Cl)c2)C1=O,inactive,–

# Biological target: human Protein Tyrosine Phosphatase Non-receptor Type 1 (PTPN1), PTPN1 (gene 5770) (UniProt P18031)
# Experiment: NVS_ENZ_hPTPN1: NovaScreen (NVS) Enzymatic Assay for human Protein Tyrosine Phosphatase Non-receptor Type 1 (PTPN1) (AID 2283201)
# Outline: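 Chemicals were first tested in duplicate at 25 uM, and those passing threshold went on to singleton concentration series topping at 50 uM. Recombinant enzyme, specific substrate, product separated by mobility shift, fluorescence read at 1.33 h; activity loss relative to DMSO.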
# Chain of human Protein Tyrosine Phosphatase Non-receptor Type 1 (PTPN1), PTPN1 (gene 5770) (P18031 whole entry, looked up): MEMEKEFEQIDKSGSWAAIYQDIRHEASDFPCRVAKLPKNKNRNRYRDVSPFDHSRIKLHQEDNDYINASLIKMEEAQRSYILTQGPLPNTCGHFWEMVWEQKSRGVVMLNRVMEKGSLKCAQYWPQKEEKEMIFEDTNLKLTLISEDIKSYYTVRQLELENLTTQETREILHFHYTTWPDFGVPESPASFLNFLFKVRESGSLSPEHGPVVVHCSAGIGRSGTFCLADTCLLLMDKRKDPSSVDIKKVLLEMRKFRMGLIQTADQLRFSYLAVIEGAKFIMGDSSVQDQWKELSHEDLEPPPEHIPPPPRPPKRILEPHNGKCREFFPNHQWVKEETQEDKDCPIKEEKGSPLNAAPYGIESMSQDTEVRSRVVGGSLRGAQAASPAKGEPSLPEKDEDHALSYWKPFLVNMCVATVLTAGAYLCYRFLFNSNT
row,SMILES,outcome
1,CCCC(=NOCC)C1=C(O)CC(CC(C)SCC)CC1=O (stereo unspecified),inactive
2,CC(C)N1C(=O)N(c2ccccc2)CSC1=NC(C)(C)C,inactive
3,Nc1cnn(-c2ccccc2)c(=O)c1Cl,inactive
4,Nc1c(Cl)c(Cl)nc(C(=O)O)c1Cl,inactive
5,CN=C=S,inactive
6,CCOc1nc(F)cc2nc(S(=O)(=O)Nc3c(Cl)cccc3Cl)nn12,inactive
7,N#Cc1c[nH]cc1-c1cccc2c1OC(F)(F)O2,inactive

# Biological target: human Phosphatase and Tensin Homolog (PTEN), PTEN (gene 5728) (UniProt P60484)
# Experiment: NVS_ENZ_hPTEN: NovaScreen (NVS) Enzymatic Assay for human Phosphatase and Tensin Homolog (PTEN) (AID 2283203)
# Outline: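 Loss of fluorescent product signal after mobility-shift separation reports PTEN activity, recombinant human enzyme, 1 h after compound addition. Single 25 uM duplicate screen, then concentration-response on actives; DMSO baseline.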
# Chain of human Phosphatase and Tensin Homolog (PTEN), PTEN (gene 5728) (P60484 whole entry, looked up): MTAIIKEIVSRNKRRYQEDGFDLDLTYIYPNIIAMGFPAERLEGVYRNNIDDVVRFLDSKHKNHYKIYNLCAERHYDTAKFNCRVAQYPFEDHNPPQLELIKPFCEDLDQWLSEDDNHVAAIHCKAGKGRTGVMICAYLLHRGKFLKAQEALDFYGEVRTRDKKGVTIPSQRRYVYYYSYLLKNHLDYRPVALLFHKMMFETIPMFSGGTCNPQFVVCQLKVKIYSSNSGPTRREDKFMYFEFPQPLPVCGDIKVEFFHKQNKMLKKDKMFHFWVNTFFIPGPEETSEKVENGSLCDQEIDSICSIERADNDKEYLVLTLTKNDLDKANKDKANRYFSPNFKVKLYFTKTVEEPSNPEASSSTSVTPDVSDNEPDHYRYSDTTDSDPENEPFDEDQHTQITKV
SMILES,AC50,outcome
CCCC(=NOCC)C1=C(O)CC(CC(C)SCC)CC1=O (stereo unspecified),18.2 µM (active),–
N#CN=C1SCCN1Cc1ccc(Cl)nc1,–,inactive
O=C1C2CC=CCC2C(=O)N1SC(Cl)(Cl)Cl (stereo unspecified),23 µM (active),–
CCOc1nc(F)cc2nc(S(=O)(=O)Nc3c(Cl)cccc3Cl)nn12,29.9 µM (active),–

# Source: PubChem BioAssay (EPA / NIEHS)
